In PubChem BioAssay (EPA / NIEHS):
Values joined by “and” are separate entries in the source; they are usually repeats but may differ in a detail not shown here. Equal entries are not always repeated. Active and inactive are the calls of the source. The calls were made as follows: active = hit-call score of the fitted dose curve at least 0.9, where 1 is the maximum; inconclusive = response in the unintended direction; inactive = score below 0.9.

Target: Peroxisome proliferator-activated receptor gamma (Homo sapiens) (UniProt P37231)
Sequence (P37231 whole entry, looked up): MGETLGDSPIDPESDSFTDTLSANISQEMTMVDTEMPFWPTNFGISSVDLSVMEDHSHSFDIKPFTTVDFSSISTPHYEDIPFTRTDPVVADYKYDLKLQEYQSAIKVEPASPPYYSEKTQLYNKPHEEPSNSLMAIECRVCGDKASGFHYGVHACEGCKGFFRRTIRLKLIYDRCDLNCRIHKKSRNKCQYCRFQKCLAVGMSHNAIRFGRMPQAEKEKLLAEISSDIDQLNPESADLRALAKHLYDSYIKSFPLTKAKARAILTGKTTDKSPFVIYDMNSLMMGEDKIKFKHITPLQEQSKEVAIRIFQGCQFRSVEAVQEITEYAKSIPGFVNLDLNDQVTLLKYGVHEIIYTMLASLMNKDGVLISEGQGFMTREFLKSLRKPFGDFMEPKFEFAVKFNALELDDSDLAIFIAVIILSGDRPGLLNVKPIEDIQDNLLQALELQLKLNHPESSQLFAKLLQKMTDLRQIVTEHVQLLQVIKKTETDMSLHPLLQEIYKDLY
Experiment: OT_PPARg_PPARgSRC1_1440: Odyssey Thera (OT) 24-hour Protein-Complementation Assay for Peroxisome Proliferator-activated Receptor Gamma/ SRC-1 Co-activator (AID 2283388);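 also: nuclear to cytoplasmic ratio of reconstituted Venus YFP fluorescence in fixed imaged cells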
Description: OT_PPARg_PPARgSRC1_1440 is a cell-based assay that uses HEK293T, a human kidney cell line, with measurements taken at 24 hours after chemical dosing in a 384-well plate.OT_PPARg_PPARgSRC1_1440 is one of one assay component(s) measured or calculated from the OT_PPARg_PPARgSRC1_1440 assay. It is designed to make measurements of protein fragment complementation, a form of binding reporter, as detected with fluorescence intensity signals by Protein-fragment Complementation technology.Data from the assay component OT_PPARg_PPARgSRC1_1440 was analyzed into 1 assay endpoint. This assay endpoint, OT_PPARg_PPARgSRC1_1440, was analyzed in the positive analysis fitting direction relative to DMSO as the negative control and baseline of activity. Using a type of binding reporter, measures of receptor for gain-of-signal activity can be used to understand the binding at the pathway-level as they relate to the gene PPARG. Furthermore, this assay endpoint can be referred to as a primary readout, because the performed assay has only produced 1 assay endpoint. To generalize the intended target to other relatable targets, this assay endpoint is annotated to the nuclear receptor intended target family, where the subfamily is non-steroidal.
The OT PPARg/SRC-1 assay assessed receptor-chemical interactions using a rapidly maturing, intensely fluorescent mutant of YFP known as Venus, rationally dissected into two separate fragments. The fragments were obtained as follows: first, fragments coding for YFP1 and YFP2 (corresponding to amino acid residues 1-158 and 159-239 of the full length YFP, respectively) were generated by oligonucleotide synthesis (Blue Heron Biotechnology), and then PCR mutagenesis was used to generate the mutant fragments IFP1 and IFP2. Fusion constructs were transfected into HEK293T cells with a (Gly4Ser)2 linker between the PPARg/SRC-1 and YFP fragment genes to facilitate complementation when interacting proteins bring fragments into close proximity. The construct is transiently transfected in HEK293T cells 48 hours prior to treatment with test compounds. Cells are seeded into optical quality 384-well poly-D-lysine coated plates in MEM alpha medium (Invitrogen) supplemented with 10 percent FBS (Gemini Bio-Products) 1 percent penicillin and 1 percent streptomycin, and grown in 37C incubator equilibrated to 5 percent CO2. Cells are allowed to adhere for 24 hours prior to treatment with compounds of interest or controls for 24 hours. Cells are fixed in 4 percent formaldehyde and stained with Draq5 (BioStatus) to identify cells and subcellular compartment boundaries prior to signal detection. 8 Images per well were acquired on an Evotec Opera at 2 wavelengths (488 and 635nm), and the ratio of fluorescence in the nucleus relative to fluorescence in the cytoplasm (N/C Ratio) in the 488nm channel was calculated for a minimum of 350 cells per image.

Compound | outcome | AC50
CC(C)NCC(O)c1ccc(O)c(O)c1 (stereo not given) | inactive | –
COC(=O)[C@H]1[C@H]2C[C@@H]3c4[nH]c5cc(OC)ccc5c4CCN3C[C@H]2C[C@@H](OC(=O)c2cc(OC)c(OC)c(OC)c2)[C@@H]1OC | – | 12.5 µM (active) and 34.3 µM (active)
O=C1OC(c2ccc(O)cc2)(c2ccc(O)cc2)c2ccccc21 | inactive | –
CCCCOC(=O)CCCCC(=O)OCCCC | inactive | –
CCN(CC)CCOc1ccc(C(=C(Cl)c2ccccc2)c2ccccc2)cc1 | inactive | –
CCCCCCCCCC[N+](C)(C)[O-] | inactive | –
CN(C)CCCN(C)CCCN(C)C | inactive | –
CC(COCC(C)OC(=O)c1ccccc1)OC(=O)c1ccccc1 (stereo not given) | inactive | –
COC(=O)CCC(=O)OC | inactive | –
O=C(O)c1cccnc1 | inactive | –
N[C@@H](Cc1c[nH]c2ccccc12)C(=O)O | inactive | –
Oc1ccccc1O | inactive | –
CC(=O)O[C@]1(C(C)=O)CC[C@H]2[C@@H]3C=C(Cl)C4=CC(=O)[C@@H]5C[C@@H]5[C@]4(C)[C@H]3CC[C@@]21C | inactive | –
CC(C)COC(=O)CCCCC(=O)OCC(C)C | inactive | –
O=C1O[C@H]([C@H](O)CO)C(O)=C1O | inactive | –
O=C(O)c1[nH]n(-c2ccc(S(=O)(=O)O)cc2)c(=O)c1N=Nc1ccc(S(=O)(=O)O)cc1 | inactive | –
CCc1nc(N)nc(N)c1-c1ccc(Cl)cc1 | inactive | –
CN(C)C(=O)NC1(c2ccccc2)CCN(CCC[C@]2(c3ccc(Cl)c(Cl)c3)CCCN(C(=O)c3ccccc3)C2)CC1 | inactive | –
NCCOCCOCCN | inactive | –
CCCCCCC(C=O)=Cc1ccccc1 | inactive | –

Compound | outcome | AC50
CN(C)C(=O)NC1(c2ccccc2)CCN(CC[C@@]2(c3ccc(F)c(F)c3)CN(C(=O)c3ccccc3)CCO2)CC1 | inactive | –
CCCCCCCCCCCCCCOS(=O)(=O)O | inactive | –
c1ccc2occc2c1 | inactive | –
O=C(O)CN(CC(=O)O)CC(=O)O | inactive | –
Oc1ccc(O)cc1 | inactive | –
O=[Si]=O | inactive | –
O=C1CCCCC1 | inactive | –
CC(=O)OCC(COC(C)=O)OC(C)=O | inactive | –
COc1ccc(C(=O)Nc2nc3ccccc3c(NCc3ccccc3)c2C#N)cc1 | inactive | –
CCCCCCCCCCCCCCCCO | inactive | –
CSc1ccc(Oc2ccc(S(N)(=O)=O)cc2CN(C)C)cc1C | inactive | –
CCCCCCCC(=O)OC | inactive | –
CC(N)=O | inactive | –
Cc1ccc(-c2cc(C(F)(F)F)nn2-c2ccc(S(N)(=O)=O)cc2)cc1 | inactive | –
Cc1cn([C@H]2C=C[C@@H](CO)O2)c(=O)[nH]c1=O | inactive | –
C#CC(O)C(CC)CCCC (stereo not given) | inactive | –
CC(=O)OC1CC(C)OC(C)O1 (stereo not given) | inactive | –
O=C(N[C@@H](c1ccccc1)[C@@H]1CCCCN1)c1cccc(C(F)(F)F)c1Cl | inactive | –
OCC(CO)n1cnc(-c2ccc(F)cc2)c1-c1ccnc(Oc2ccccc2)n1 | inactive | –
CC(=O)S[C@H](C(=O)N[C@H]1Cc2ccccc2[C@H]2CCC[C@@H](C(=O)O)N2C1=O)C(C)C | inactive | –
